NS1 inh – inhibitors of influenza NS1 protein function; Potency, µM (series often up to 46.1 µM); 0.4% of 270,000 active; AID 2326; note: actives are rising curves; nearly all actives have a fitted effect of over 50% in size
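In this qHTS, NS1 from influenza A is expressed in budding yeast, where it slows growth. Cells are switched from glucose to 2% galactose medium (pH 6.0, -URA), treated with compound, and growth recovery is read at OD600.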
Cycloheximide cs – counter-screen for Shiga toxin inhibitors: cycloheximide protein synthesis inhibition; AID 2314; cell reporter, cycloheximide protein synthesis inhibition counterscreen; 12% of 300,000 active; max response, %; in the data active = max response mostly above about 13%, no sharp cut-off; inactive = mostly below about 14%; note: read at 38.3 µM for the half of the compounds with a filed dose
SARS PLpro yeast – blocks SARS-CoV papain-like protease in a yeast assay. S. cerevisiae expressing SARS-CoV PLpro, growth rescue. Potency, µM (doses to about 32.9 µM), actives largely listed as activators. 0.19% of 330,000 active. AID 485353; note: nearly all actives have a fitted effect of over 55% in size
Pf growth 48h – P. falciparum growth inhibition at 48 hours (one generation). P. falciparum luciferase growth in erythrocytes, 48 h. Potency, µM (doses to about 28.7 µM), hits mostly inhibitors. 5.9% of 310,000 active; active = well fitted inhibition curve with a large enough effect; inconclusive = small, poorly fitted or top-dose-only effect, or another doubt; inactive = no such curve, though single readings can be large or run the other way
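In quantitative HTS format, infected erythrocytes bearing luciferase-reporter parasites were treated for a single generation at 37 C. Luminescence after adding detection reagent served as the growth measure.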
Shiga toxin inh – Shiga toxin inhibition; AID 2315; Vero cells, Shiga toxin protein synthesis inhibition reporter; 9.2% of 290,000 active; inhibition, % at 38.7 µM; in the data active = inhibition mostly above about 28%, no sharp cut-off; inactive = mostly below about 43%
Pf growth 96h – P. falciparum growth inhibition at 96 hours; P. falciparum luciferase reporter growth, 96 h; Potency, µM (series often up to 28.7 µM), usual class: inhibitors; 6.9% of 320,000 active; AID 504834; active = well fitted inhibition curve with a large enough effect; inconclusive = small, poorly fitted or top-dose-only effect, or another doubt; inactive = no such curve, though single readings can be large or run the other way
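Erythrocytes infected with luciferase-expressing P. falciparum were dispensed at 2% hematocrit and 0.05% parasitemia (final), then incubated with compounds 96 hours at 37 C in 5% CO2. Luminescence after detection reagent addition reported growth.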
Large screens that a line does not name were inactive. This is a sample that favours compounds with a hit; in the whole collection about 21% have one here. Unless noted, calls come from the whole dose curve.

O=C(Nc1ccccc1)O/N=C/c1ccccc1Cl	Cycloheximide cs 54, SARS PLpro yeast inconclusive, Shiga toxin inh 64 (no result: Pf growth 48h)
COc1cccc(-n2cc3c(=O)n(C)c(=O)n(C)c3c2)c1	Cycloheximide cs 24
CC(=O)Nc1c2c(nn1-c1ccc(C)cc1C)CSC2	Pf growth 48h inconclusive, Pf growth 96h 10µM
Cc1ccc(S(=O)(=O)NC(C)C(=O)Nc2ccc3c(c2)OCO3)cc1 (stereo not given)	NS1 inh inconclusive, Pf growth 48h inconclusive
CCc1nc(NCCCN2CCOCC2)c2oc3ccccc3c2n1	Pf growth 48h inconclusive, Pf growth 96h 5.86µM
COc1ccc(-c2ccc(OC)c(C3C4C=CCCC4(C)C(=O)N3Cc3ccccc3)c2)cc1OC (stereo not given)	none (no result: NS1 inh, SARS PLpro yeast, Pf growth 48h, Pf growth 96h)
CCc1ccc(NC(=O)C2CCCN(S(=O)(=O)c3c(C)[nH]c(=O)[nH]c3=O)C2)cc1 (stereo not given)	Pf growth 48h inconclusive (no result: NS1 inh)
Cc1nc(NC(=O)CSc2cc(C)c3ccccc3n2)c(Cl)cc1Cl	none
COc1ccc(N2CCN(C(CNC(=O)CC(C)(C)C)c3ccc4c(c3)OCO4)CC2)cc1 (stereo not given)	Pf growth 48h inconclusive, Pf growth 96h inconclusive
NC(=O)c1cc(-c2csc(-c3cccnc3)n2)ccc1O	Shiga toxin inh 60.5
C=CCN1CC(O)=C(c2nc3ccccc3[nH]2)C1=N	Cycloheximide cs 56.3, Shiga toxin inh 127.7 (no result: NS1 inh)
Cc1ccc(NC(=O)NCCCCc2ccccc2)cc1	Shiga toxin inh 29.2
S=C(NCCc1ccccc1)Nc1ccc(Nc2ccccc2)cc1	Pf growth 48h inconclusive
Cc1ccccc1OCC(=O)NNC(=O)Nc1ccc(Cl)cc1	none
CC1(c2ccc3noc(-c4ccccc4)c3c2)OCCO1	none (no result: Pf growth 96h)
CCc1ccccc1N(C(=O)c1snc(C(N)=O)c1N)C(C(=O)NCC1CCCO1)c1ccc(C)o1 (stereo not given)	Pf growth 48h inconclusive, Pf growth 96h 9.3µM
COc1ccc(NC(=O)N2c3ccc(OC)cc3C(C)=CC2(C)C)cc1	none
COc1ccc(OC)c(/C=N/NC(=O)CSc2cc(C)nc3c(OC)cccc23)c1	Pf growth 96h 8.3µM
c1ccc(Nc2nc(-c3ccncc3)cs2)cc1	Cycloheximide cs 60, Shiga toxin inh 47
COc1ccccc1CCC(=O)Oc1ccc(C#N)cc1OC	Pf growth 96h inconclusive
COc1cc(C)c(NC(=S)Nc2ccc(C)c(Cl)c2)cc1OC	none
Cc1ccccc1CC1(CO)CCCN(Cc2nc(-c3cccs3)oc2C)C1 (stereo not given)	Pf growth 48h inconclusive
C=CCn1c(C)cc(C(=O)COC(=O)c2ccc(N)c([N+](=O)[O-])c2)c1C	Cycloheximide cs 55, Shiga toxin inh 58
CCOc1cc(CNc2ccccc2)cc(Br)c1OCC(=O)NC(C)(C)C	Pf growth 48h inconclusive, Pf growth 96h 9.3µM
O=C(CCSc1ccc(Cl)cc1)NC12CC3CC(CC(C3)C1)C2	Pf growth 96h inconclusive (no result: Pf growth 48h)
CCC(=O)N1CCc2cc(Br)cc(S(=O)(=O)N3CCC(C(=O)NCCCOC(C)C)CC3)c21	Pf growth 48h 2.9µM, Pf growth 96h inconclusive
Cc1cc(C)cc(NC(=O)C(Sc2ncnc3ccccc23)c2ccccc2)c1 (stereo not given)	NS1 inh inconclusive, Pf growth 48h 12µM, Pf growth 96h 3.3µM
CCOC(=O)c1cnc2c(CC)cccc2c1NCCCN1CCOCC1	Pf growth 48h inconclusive, Pf growth 96h inconclusive
COc1ccccc1-c1ccc(SCc2ccc(C)cc2)nn1	Cycloheximide cs 32, Shiga toxin inh 76 (no result: NS1 inh)
CC1(C)Cc2cccc(OCC(=O)N3CCN(c4ccc(F)cc4)CC3)c2O1	Pf growth 48h 11.7µM, Pf growth 96h inconclusive (no result: NS1 inh, Cycloheximide cs, Shiga toxin inh)
